Experimental data reported in the supplement of paper PMC10849652.
Of roughly 8,800 targets only a part is listed; those with a hit were picked by preference. About 0.5% of all pairs of compound and target were hits. Unmarked numbers belong to inactive results.

How the values were obtained:
Assay in all cases: log2 fold change, soluble protein after heating vs DMSO (PISA); higher = thermal stabilisation; K562 lysate, 10 uM; active = over 0.2 and 3.5 SD of the protein, either way, in both replicates (recomputed)
dasatinib = compound: Cc1nc(Nc2ncc(C(=O)Nc3c(C)cccc3Cl)s2)cc(N2CCN(CCO)CC2)n1 [dasatinib]
Summary of the method: (§1)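 Dounce homogenisation of K562 pellets in PBS pH 7.4 with 1 mM MgCl2 produced a crude extract, used at 1 mg/mL protein. Exposure to 10 μM compound lasted 30 min, and aliquots were then heated for 3 min across 48°C-58°C, pooled and brought to 0.5% NP-40 at 4°C. The supernatant after 21,000xg for 90 min was quantified by TMTpro 16plex LC-MS/MS with channel sums equalised. Duplicate values are given as log-two fold change in thermal stability relative to solvent controls.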

[1] = compound: Cn1cc(-c2ccc3c(c2)CCN3C(=O)Cc2cccc(C(F)(F)F)c2)c2c(N)ncnc21
Summary of the method: as §1

quisinostat = compound: Cn1cc(CNCC2CCN(c3ncc(C(=O)NO)cn3)CC2)c2ccccc21 [quisinostat]
Summary of the method: as §1

[2] = compound: NC(=O)Nc1cc(-c2cccc(F)c2)sc1C(=O)N[C@H]1CCCNC1
Summary of the method: as §1

[3] = compound: NC(=O)c1cnc(N[C@@H]2CCCC[C@@H]2N)nc1Nc1cccc(-n2nccn2)c1
Summary of the method: as §1

[4] = compound: NC1(c2ccc(-c3nc4ccn5c(=O)[nH]nc5c4cc3-c3ccccc3)cc2)CCC1
Summary of the method: as §1

[5] = compound: NCC(=O)Nc1ccc(-n2nc(C(F)(F)F)cc2-c2ccc3c(ccc4ccccc43)c2)cc1
Summary of the method: as §1

vorinostat = compound: O=C(CCCCCCC(=O)Nc1ccccc1)NO [vorinostat]
Summary of the method: as §1

silmitasertib = compound: O=C(O)c1ccc2c(c1)nc(Nc1cccc(Cl)c1)c1ccncc12 [silmitasertib]
Summary of the method: as §1

[6] = compound: O=C1NC(=O)C(c2cnc3ccccn23)=C1c1cn2c3c(cc(F)cc13)CN(C(=O)N1CCCCC1)CC2
Summary of the method: as §1

entospletinib = compound: c1cn2cc(-c3ccc4cn[nH]c4c3)nc(Nc3ccc(N4CCOCC4)cc3)c2n1 [entospletinib]
Summary of the method: as §1

nilotinib = compound: Cc1cn(-c2cc(NC(=O)c3ccc(C)c(Nc4nccc(-c5cccnc5)n4)c3)cc(C(F)(F)F)c2)cn1 [nilotinib]
Summary of the method: as §1

[7] = compound: Cc1nc(Nc2n[nH]c3c2CN(C(=O)N[C@H](CN(C)C)c2ccccc2)C3(C)C)c2sccc2n1
Summary of the method: as §1

[8] = compound: Cc1ncc(-c2ccnc(Nc3ccc(S(C)(=O)=O)cc3)n2)n1C(C)C
Summary of the method: as §1

tipifarnib = compound: Cn1cncc1[C@@](N)(c1ccc(Cl)cc1)c1ccc2c(c1)c(-c1cccc(Cl)c1)cc(=O)n2C [tipifarnib]
Summary of the method: as §1

Sequence of UniProt P21817 (P21817 whole entry, looked up): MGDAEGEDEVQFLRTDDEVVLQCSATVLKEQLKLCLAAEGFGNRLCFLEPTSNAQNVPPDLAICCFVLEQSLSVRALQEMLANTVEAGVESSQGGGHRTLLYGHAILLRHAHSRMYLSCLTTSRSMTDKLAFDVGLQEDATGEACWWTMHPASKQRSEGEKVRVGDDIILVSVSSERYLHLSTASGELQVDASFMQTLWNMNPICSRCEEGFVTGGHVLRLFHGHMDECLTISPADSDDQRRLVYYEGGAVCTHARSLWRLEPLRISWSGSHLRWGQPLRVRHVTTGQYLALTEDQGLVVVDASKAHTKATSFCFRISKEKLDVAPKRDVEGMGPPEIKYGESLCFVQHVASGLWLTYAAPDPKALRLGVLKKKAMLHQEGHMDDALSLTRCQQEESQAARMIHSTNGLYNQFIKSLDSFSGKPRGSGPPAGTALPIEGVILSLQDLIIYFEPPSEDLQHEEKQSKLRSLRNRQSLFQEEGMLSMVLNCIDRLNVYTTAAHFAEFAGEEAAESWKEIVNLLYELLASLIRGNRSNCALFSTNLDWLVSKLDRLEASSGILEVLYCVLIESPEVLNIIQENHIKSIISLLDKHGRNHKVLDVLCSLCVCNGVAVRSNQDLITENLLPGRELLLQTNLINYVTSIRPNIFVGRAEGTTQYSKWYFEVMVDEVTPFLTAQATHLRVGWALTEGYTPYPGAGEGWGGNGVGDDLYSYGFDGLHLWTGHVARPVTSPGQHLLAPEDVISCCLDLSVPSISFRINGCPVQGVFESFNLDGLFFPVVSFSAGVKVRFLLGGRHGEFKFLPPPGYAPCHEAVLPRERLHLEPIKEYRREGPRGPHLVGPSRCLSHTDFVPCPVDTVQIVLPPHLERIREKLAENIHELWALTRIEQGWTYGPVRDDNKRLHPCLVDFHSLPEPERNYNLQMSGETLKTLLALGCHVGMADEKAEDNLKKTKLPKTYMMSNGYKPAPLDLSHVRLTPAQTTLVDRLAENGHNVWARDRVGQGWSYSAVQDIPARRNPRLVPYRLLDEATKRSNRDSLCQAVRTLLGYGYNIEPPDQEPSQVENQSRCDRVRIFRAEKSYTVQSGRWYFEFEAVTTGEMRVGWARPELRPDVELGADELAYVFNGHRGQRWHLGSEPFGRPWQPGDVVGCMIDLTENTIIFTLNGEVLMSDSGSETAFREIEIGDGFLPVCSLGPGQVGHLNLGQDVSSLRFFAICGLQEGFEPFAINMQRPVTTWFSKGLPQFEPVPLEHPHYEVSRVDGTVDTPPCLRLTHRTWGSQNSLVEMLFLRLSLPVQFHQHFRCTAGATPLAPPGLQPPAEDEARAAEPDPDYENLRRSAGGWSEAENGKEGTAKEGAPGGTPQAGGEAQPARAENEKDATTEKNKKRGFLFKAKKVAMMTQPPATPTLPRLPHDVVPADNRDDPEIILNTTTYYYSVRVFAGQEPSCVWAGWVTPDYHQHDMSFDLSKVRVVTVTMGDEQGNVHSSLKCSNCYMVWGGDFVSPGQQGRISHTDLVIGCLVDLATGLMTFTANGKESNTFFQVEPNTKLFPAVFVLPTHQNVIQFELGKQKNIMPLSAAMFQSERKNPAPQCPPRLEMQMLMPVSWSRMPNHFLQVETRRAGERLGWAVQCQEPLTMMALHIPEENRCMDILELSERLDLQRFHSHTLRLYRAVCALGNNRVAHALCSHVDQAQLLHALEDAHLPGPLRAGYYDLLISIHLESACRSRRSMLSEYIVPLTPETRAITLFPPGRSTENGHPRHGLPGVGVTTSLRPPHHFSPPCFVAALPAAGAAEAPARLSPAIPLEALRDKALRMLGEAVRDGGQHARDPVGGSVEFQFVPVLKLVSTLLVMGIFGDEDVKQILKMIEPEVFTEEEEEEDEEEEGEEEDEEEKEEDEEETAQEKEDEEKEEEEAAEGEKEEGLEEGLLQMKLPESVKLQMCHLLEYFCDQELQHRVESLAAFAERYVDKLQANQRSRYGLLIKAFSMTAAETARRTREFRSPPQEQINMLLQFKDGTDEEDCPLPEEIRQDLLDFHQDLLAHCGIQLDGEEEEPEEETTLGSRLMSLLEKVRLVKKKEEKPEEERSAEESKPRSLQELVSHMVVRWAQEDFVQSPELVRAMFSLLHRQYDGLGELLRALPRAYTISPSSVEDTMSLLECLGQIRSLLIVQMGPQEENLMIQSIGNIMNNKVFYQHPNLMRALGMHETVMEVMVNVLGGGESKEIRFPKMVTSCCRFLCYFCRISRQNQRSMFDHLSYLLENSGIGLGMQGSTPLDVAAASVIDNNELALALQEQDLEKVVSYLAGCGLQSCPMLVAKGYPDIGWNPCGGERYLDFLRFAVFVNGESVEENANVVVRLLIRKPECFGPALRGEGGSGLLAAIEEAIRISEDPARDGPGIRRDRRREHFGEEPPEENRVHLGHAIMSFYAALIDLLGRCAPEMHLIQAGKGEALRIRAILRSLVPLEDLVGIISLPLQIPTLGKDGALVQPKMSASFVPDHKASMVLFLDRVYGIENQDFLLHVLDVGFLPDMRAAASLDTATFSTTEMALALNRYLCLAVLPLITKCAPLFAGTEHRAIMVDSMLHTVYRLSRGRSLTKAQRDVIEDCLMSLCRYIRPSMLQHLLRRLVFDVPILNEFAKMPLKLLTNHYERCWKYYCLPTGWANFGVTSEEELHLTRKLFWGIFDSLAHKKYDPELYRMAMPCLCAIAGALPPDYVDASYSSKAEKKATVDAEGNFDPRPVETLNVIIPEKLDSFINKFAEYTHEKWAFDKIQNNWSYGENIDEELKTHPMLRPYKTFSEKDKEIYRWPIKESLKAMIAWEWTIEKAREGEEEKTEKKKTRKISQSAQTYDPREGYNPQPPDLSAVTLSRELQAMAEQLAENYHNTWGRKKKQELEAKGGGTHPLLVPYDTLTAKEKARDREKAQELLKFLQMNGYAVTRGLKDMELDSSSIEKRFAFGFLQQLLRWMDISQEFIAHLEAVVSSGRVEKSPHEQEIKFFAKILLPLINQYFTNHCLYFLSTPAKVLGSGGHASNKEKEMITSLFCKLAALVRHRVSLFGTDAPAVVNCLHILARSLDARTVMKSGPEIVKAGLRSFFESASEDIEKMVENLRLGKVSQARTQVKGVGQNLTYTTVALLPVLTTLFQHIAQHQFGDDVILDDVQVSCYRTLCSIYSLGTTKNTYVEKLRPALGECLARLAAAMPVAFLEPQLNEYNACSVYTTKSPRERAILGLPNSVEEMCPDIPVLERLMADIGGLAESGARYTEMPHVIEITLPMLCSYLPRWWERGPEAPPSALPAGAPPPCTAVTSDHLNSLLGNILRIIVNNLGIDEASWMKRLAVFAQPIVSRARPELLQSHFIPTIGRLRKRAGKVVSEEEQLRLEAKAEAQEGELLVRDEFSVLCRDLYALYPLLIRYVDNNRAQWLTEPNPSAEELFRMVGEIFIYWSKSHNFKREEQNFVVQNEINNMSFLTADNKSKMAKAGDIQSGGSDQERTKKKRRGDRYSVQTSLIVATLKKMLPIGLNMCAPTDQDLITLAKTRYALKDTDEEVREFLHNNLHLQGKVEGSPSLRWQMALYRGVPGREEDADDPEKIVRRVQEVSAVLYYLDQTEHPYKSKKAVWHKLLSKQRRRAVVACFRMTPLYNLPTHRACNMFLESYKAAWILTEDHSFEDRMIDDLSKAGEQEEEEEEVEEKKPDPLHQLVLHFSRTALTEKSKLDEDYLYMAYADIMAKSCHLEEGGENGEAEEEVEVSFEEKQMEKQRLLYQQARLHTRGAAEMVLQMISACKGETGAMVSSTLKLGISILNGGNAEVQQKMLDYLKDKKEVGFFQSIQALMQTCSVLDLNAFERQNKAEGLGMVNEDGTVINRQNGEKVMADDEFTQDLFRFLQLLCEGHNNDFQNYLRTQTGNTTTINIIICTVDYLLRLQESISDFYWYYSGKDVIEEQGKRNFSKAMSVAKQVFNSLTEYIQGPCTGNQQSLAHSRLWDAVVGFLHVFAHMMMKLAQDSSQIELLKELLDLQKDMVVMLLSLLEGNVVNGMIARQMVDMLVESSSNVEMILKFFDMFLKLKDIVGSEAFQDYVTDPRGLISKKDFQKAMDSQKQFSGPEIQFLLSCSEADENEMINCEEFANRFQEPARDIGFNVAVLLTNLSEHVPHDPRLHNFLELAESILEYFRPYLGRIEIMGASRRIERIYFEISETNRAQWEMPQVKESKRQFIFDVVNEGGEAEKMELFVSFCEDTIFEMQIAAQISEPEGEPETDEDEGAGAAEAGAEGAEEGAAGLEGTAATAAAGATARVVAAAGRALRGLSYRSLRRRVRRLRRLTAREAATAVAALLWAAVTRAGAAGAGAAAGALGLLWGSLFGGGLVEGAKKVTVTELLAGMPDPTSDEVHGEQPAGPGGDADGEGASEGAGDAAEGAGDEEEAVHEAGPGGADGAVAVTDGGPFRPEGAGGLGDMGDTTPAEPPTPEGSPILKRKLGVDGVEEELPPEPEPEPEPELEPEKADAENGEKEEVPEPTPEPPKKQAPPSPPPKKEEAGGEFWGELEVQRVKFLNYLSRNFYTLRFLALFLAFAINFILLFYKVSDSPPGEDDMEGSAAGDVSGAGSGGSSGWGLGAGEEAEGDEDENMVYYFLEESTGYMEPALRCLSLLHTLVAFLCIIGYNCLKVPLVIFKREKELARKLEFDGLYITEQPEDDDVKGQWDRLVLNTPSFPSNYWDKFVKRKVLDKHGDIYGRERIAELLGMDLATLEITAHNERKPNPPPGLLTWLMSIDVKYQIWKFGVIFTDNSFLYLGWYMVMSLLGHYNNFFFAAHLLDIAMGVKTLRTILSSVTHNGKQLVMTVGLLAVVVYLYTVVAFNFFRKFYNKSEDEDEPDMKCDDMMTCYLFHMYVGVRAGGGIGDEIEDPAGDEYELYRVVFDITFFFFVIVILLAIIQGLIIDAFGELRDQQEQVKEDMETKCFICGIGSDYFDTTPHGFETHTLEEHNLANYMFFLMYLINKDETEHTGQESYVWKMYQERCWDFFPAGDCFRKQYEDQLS
Sequence of UniProt Q9BUV8 (Q9BUV8 whole entry, looked up): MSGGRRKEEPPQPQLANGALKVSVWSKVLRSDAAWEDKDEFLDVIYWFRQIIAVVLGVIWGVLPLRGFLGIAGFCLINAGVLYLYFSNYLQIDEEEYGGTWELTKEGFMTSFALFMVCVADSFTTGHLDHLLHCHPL

Row | Target | log2 fold change (dasatinib) | log2 fold change [1] | log2 fold change (quisinostat) | log2 fold change [2] | log2 fold change [3] | log2 fold change [4] | log2 fold change [5] | log2 fold change (vorinostat) | log2 fold change (silmitasertib) | log2 fold change [6] | log2 fold change (entospletinib) | log2 fold change (nilotinib) | log2 fold change [7] | log2 fold change [8] | log2 fold change (tipifarnib)
1 | S100A6 (UniProt P06703) | 0.774 (active) | -0.063 | 0.001 | -0.078 | -0.063 | 0.026 | 0.064 | 0.136 | -0.036 | -0.071 | -0.005 | – | – | – | –
2 | RAD54L (UniProt Q92698) | -0.212 | -0.054 | – | – | 0.015 | -0.073 | – | -1.06 (active) | 0.065 | – | – | -0.004 | 0.078 | 0.037 | 0.007
3 | RHBDD1 (UniProt Q8TEB9) | – | – | – | – | 0.103 | – | -0.162 | – | – | – | 0.036 | – | – | – | –
4 | ROBO2 isoform 3 (UniProt Q9HCK4) | – | – | 0.052 | 0.009 | 0.043 | 0.005 | – | 0.136 | -0.019 | -0.042 | – | – | – | – | –
5 | RNASEH2B, A0A1B0GUE7 | – | – | – | – | 0.035 | – | – | – | – | – | – | -0.01 | 0.037 | 0.211 | 0.067
6 | RFWD3 (UniProt Q6PCD5) | 0.027 | 0.004 | -0.041 | 0.003 | – | -0.053 | 0.089 | -0.444 (active) | 0.061 | -0.027 | 0.043 | 0.042 | -0.066 | -0.082 | -0.037
7 | RUFY2 isoform 1 (UniProt Q8WXA3) | – | – | 0.047 | 0.007 | – | – | -0.009 | – | – | -0.129 | -0.014 | -0.006 | 0.02 | 0.119 | 0.177
8 | RMI2 (UniProt Q96E14) | -0.049 | -0.044 | -0.051 | 0.021 | – | 0.082 | -0.008 | -0.586 (active) | 0.092 | 0.041 | -0.01 | – | – | – | –
9 | RAD17 (UniProt O75943) | -0.064 | 0 | -0.032 | 0.038 | – | – | -0.044 | – | – | -0.052 | -0.039 | -0.027 | 0.073 | -0.023 | -0.085
10 | RETSAT (UniProt Q6NUM9) | -0.1 | -0.058 | -0.485 (active) | 0.152 | -0.005 | -0.051 | -0.087 | 0.17 | -0.016 | 0.058 | 0.036 | – | – | – | –
11 | SEMA4G isoform 2 (UniProt Q9NTN9) | 0.006 | 0.235 | 0.074 | 0.085 | – | 0.077 | 0.078 | -0.513 (active) | 0.172 | 0.103 | -0.09 | – | – | – | –
12 | RYR1 (UniProt P21817) | -0.032 | -0.061 | -0.392 (active) | 0.046 | 0.029 | 0.003 | – | 0.066 | -0.017 | -0.069 | 0.101 | – | – | – | –
13 | RBM4 isoform 3 (UniProt Q9BWF3) | – | – | -0.094 | 0.06 | – | – | – | – | – | -0.099 | – | – | – | – | –
14 | RECQL4 (UniProt O94761) | -0.007 | -0.019 | -0.094 | 0.023 | – | 0.017 | -0.003 | -0.044 | 0.019 | 0.022 | -0.023 | 0.051 | 0.102 | -0.063 | 0.024
15 | RBBP7 (UniProt C9J7L0) | – | – | – | – | – | – | – | – | – | – | – | -0.133 | 0.046 | 0.222 | 0.039
16 | SAMD4A (UniProt Q9UPU9) | -0.228 | -0.005 | -0.069 | 0.058 | -0.023 | 0.012 | -0.038 | -0.647 (active) | 0.027 | 0.014 | -0.053 | – | – | – | –
17 | RNF170 (UniProt Q96K19) | -0.008 | -0.028 | – | – | -0.07 | 0.073 | -0.003 | 0.004 | 0.169 | – | – | -0.04 | 0 | 0.043 | -0.3
18 | RAB5IF isoform 5 (UniProt Q9BUV8) | -0.108 | 0.06 | – | – | 0.026 | -0.096 | -0.039 | -0.039 | -0.007 | – | -0.015 | -0.033 | -0.033 | -0.003 | -0.189
19 | RTTN (UniProt Q86VV8) | -0.086 | -0.161 | – | – | -0.282 | 0.216 | -0.14 | -0.607 (active) | 0.138 | – | 0.053 | -0.102 | 0.14 | -0.003 | -0.069
20 | RAPGEF4 (UniProt Q8WZA2) | -0.092 | -0.061 | -0.491 | 0.16 | 0.064 | -0.192 | 0.219 | 0.143 | -0.09 | 0.353 | 0.014 | – | – | – | –
21 | SEC16A isoform 3 (UniProt O15027) | -0.026 | -0.039 | – | – | – | – | – | – | – | – | – | – | – | – | –
22 | RBM45 (UniProt Q8IUH3) | – | – | -0.145 | -0.025 | 0.061 | – | – | – | – | 0.093 | – | 0.051 | -0.077 | 0.143 | -0.012
23 | RETREG2 (UniProt Q8NC44) | – | – | -0.084 | -0.016 | -0.012 | -0.022 | -0.058 | 0.023 | 0.015 | -0.007 | -0.004 | 0.363 (active) | -0.135 | 0.055 | -0.076
